Assay outcomes (PubChem BioAssay)
Bcl-xL primary: Bcl-xL (human) inhibition; inhibition, % at 10.9 µM; GST-Bcl-xL / FITC-Bim BH3 peptide fluorescence polarization; AID 2129; 320,000 compounds, 0.7% hits; Q07817;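 active = inhibition above the mean of all tested compounds plus 3 SD, cutoff set per campaign, cut at about 30% in these data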;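 note: inhibitors lower millipolarization by displacing the labeled peptide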
MEX-5 binding: C. elegans MEX-5 TCR-2 RNA binding activity; AID 1832; MEX-5/FITC-TCR2 RNA binding, fluorescence polarization; stronger effect = lower value; 300,000 compounds, 0.38% hits; activity score (negative = inhibition of binding), % at 10 µM; Q9XUB2;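 active = inhibition past about -25% in most replicates, and total fluorescence under double the plate's negative control median, limit read from the data; inconclusive = replicates evenly split on the limit, or fluorescence at least double controls; inactive = too little inhibition in most replicates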
eLon inh: inhibits E. coli Lon protease; purified E. coli Lon protease, fluorescence polarization; inhibition, % at 7.94 µM; 360,000 compounds, 0.42% hits; AID 602123; in the data active = inhibition above about 13%, passing the limit was not always enough
Target sequence (P0A9M0 whole entry, looked up): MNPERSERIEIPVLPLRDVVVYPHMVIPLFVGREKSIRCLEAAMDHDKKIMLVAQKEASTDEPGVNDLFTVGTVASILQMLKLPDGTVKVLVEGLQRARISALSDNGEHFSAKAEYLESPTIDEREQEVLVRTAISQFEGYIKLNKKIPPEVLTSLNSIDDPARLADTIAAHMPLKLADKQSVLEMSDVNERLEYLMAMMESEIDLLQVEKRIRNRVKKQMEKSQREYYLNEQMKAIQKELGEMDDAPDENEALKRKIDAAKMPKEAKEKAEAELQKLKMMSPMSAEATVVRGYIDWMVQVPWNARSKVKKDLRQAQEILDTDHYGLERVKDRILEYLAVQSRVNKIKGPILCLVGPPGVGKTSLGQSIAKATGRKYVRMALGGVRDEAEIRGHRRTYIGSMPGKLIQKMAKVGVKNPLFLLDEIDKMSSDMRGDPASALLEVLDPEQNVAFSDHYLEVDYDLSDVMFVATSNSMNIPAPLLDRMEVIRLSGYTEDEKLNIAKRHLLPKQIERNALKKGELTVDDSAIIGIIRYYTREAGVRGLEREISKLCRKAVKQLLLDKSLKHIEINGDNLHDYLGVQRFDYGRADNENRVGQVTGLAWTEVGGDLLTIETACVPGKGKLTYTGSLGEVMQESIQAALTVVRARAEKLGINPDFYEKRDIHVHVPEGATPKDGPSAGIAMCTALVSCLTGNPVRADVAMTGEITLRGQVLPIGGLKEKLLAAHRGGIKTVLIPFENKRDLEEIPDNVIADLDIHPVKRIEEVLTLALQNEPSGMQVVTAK
GLD-1 RNA inh: GLD-1-TGE RNA interaction inhibition (C. elegans) | purified GLD-1 + fluorescein TGE RNA, fluorescence polarization | Q17339 | 320,000 compounds, 0.44% hits | inhibition, % at 5.96 µM | AID 2280;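 active = percent inhibition above a per-plate cutoff, the plate mean of test compounds plus 3 SD, cut at about 30% in these data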
MCL1 BIM primary: inhibitors of human MCL1 binding to BIM-BH3 peptide; inhibition, % at 10.9 µM; Q07820; AID 2057; GST-MCL1 / FITC-Bim-BH3 fluorescence polarization; 320,000 compounds, 0.68% hits;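 active = inhibition above the mean inhibition of all tested compounds plus 3 SD, set per campaign, cut at about 40% in these data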;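 note: higher means more loss of mP so more displacement of Bim peptide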
GLD1 RNA confirm: GLD-1 TGE RNA interaction inhibition, confirmation; inhibition, % at 5.96 µM; 550 compounds, 10% hits; GLD-1/FL-TGE RNA fluorescence polarization, biochemical; shares compounds with GLD-1 RNA inh;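 active = average inhibition across triplicates above the hit cutoff set in the primary screen, cut at about 32% in these data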
Large screens that a line does not name were inactive (follow-up assays come after a bar, where shown). Sampled rows, rich in hits. Any-hit rate of the full collection: about 1.4%.

O=C(Nc1sc2c(c1C(=O)O)CCC2)c1ccccc1	GLD-1 RNA inh 49.2 | GLD1 RNA confirm inactive
CC1C2(C)OCC(C#N)(C(=N)O2)C1(C#N)C#N (configuration not stated)	Bcl-xL primary 32, GLD-1 RNA inh 36 (no result: eLon inh) | GLD1 RNA confirm inactive
CCOc1ccc(NC(=O)CC2S/C(=N/N=C3CCCCCC3)NC2=O)cc1 (configuration not stated)	GLD-1 RNA inh 38.5 | GLD1 RNA confirm inactive
Cc1ccc(-c2nc(-c3ccncc3)no2)cc1C	GLD-1 RNA inh 37.2 | GLD1 RNA confirm inactive
Cc1c(C(=O)N2CCC3(CC2)CC(=O)c2ccccc2O3)cccc1[N+](=O)[O-]	GLD-1 RNA inh 43.8 | GLD1 RNA confirm inactive
CN1CCN(c2nc3nonc3nc2N2CCN(C)CC2)CC1	Bcl-xL primary 33.1, GLD-1 RNA inh 35.0 | GLD1 RNA confirm inactive
COc1ccc(C(=O)n2cnnc2N)cc1	none
CC(C)CN(C(=O)CCCSc1nc2ccccc2[nH]1)c1c(N)n(Cc2ccccc2)c(=O)[nH]c1=O	none
CC(=O)c1cccc(NC(=O)c2cccc3c(-c4cccnc4)coc23)c1	none (no result: Bcl-xL primary, MEX-5 binding, GLD-1 RNA inh, MCL1 BIM primary)
COCCn1c(=NC(=O)c2ccc(S(=O)(=O)N3CCCc4ccccc43)cc2)sc2cc(S(C)(=O)=O)ccc21	GLD-1 RNA inh 31.8 | GLD1 RNA confirm inactive
COc1ccc(/C=N/n2c(C3CCCCC3)n[nH]c2=S)c(OC)c1	none
COc1ccc(C)cc1NC(=O)c1nnn(Cc2cccc(C(F)(F)F)c2)c1N	none
CCCCNc1c(N)n(CCC)c(=O)[nH]c1=O	none
CN1CCCN(C(=O)CNC(=O)c2ccc(Cl)cc2Cl)CC1	none (no result: Bcl-xL primary, MEX-5 binding, MCL1 BIM primary)
CCN(CC(=O)Nc1ccc(NC(C)=O)cc1)C(=O)c1ccc(N2CCCC2)c([N+](=O)[O-])c1	none (no result: Bcl-xL primary, MEX-5 binding, GLD-1 RNA inh, MCL1 BIM primary)
COc1ccc(Nc2ccc(N3C(=O)CC(C)C3=O)cc2[N+](=O)[O-])cn1 (configuration not stated)	Bcl-xL primary 42.2, GLD-1 RNA inh 38.4, MCL1 BIM primary 42.0 | GLD1 RNA confirm inactive
Cc1nc2ccccc2nc1N1CCCCC1	none (no result: Bcl-xL primary, MEX-5 binding, GLD-1 RNA inh, MCL1 BIM primary)
COc1ccc(NC(=O)c2ccc(NC(=O)c3nc4nccc(C)n4n3)cc2)cc1	none (no result: Bcl-xL primary, MEX-5 binding, MCL1 BIM primary)
Cc1ccc(C)c(NC(=S)NCc2ccc3[nH]c4c(c3c2)CCCC4)c1	Bcl-xL primary 54.7, GLD-1 RNA inh 59.2 | GLD1 RNA confirm inactive
C[C@H](CO)N1C[C@H](C)[C@@H](CN(C)Cc2ccc(-c3ccccc3)cc2)Oc2c(NC(=O)Nc3ccc(C(F)(F)F)cc3)cccc2C1=O	none (no result: Bcl-xL primary, MEX-5 binding, MCL1 BIM primary)
CC(=O)Nc1ccc(NC(=O)C2(C)CC2(Cl)Cl)cc1 (configuration not stated)	none
COc1ccc(CCNC(=O)c2cc3ccccc3oc2=O)cc1	none
N#CC1=C(N)C2=CCCC[C@H]2[C@H](c2ccccc2)C1(C#N)C#N	Bcl-xL primary 34.7, GLD-1 RNA inh 39.7, MCL1 BIM primary 41.6 | GLD1 RNA confirm inactive
C=CCN1C=C2C(=O)C(C)(OC(=O)C3CCCC3)C(=O)C=C2C=C1c1ccsc1 (configuration not stated)	Bcl-xL primary 31.2, GLD-1 RNA inh 31.8 | GLD1 RNA confirm inactive
CC(C)(C(=O)N1CCC1(C)C(=O)NS(=O)(=O)c1ccc(Cl)s1)c1ccccc1 (configuration not stated)	none (no result: Bcl-xL primary, MEX-5 binding, GLD-1 RNA inh, MCL1 BIM primary)
Cc1ccc(-c2csc(N3CCN(CCCn4c(C(F)(F)F)nc5ccccc54)CC3)n2)cc1	GLD-1 RNA inh 39.9 | GLD1 RNA confirm inactive
Cc1ccccc1C(=O)NCC(C)NC(=O)c1ccccc1C (configuration not stated)	none
O=C(Nc1cccc2ccccc12)c1ccccc1Cl	GLD-1 RNA inh 50.7 | GLD1 RNA confirm inactive
CC1(C)CC(=O)C2=C(C1)c1c(ccc3ccccc13)NC2c1ccco1 (configuration not stated)	none
O=C(O)C1Sc2[nH]c(=O)sc2C2c3cc(Br)ccc3OC(=O)C12 (configuration not stated)	Bcl-xL primary 38.1, GLD-1 RNA inh 54.1, MCL1 BIM primary 44.5 (no result: MEX-5 binding) | GLD1 RNA confirm inactive
O=C(c1ccc([N+](=O)[O-])cc1)n1nc(-c2ccccc2)nc1NCc1ccccc1	none
COc1ccc(CCN2C(=S)N(C)C(=O)C2CC(=O)Nc2ccc(F)cc2)cc1 (configuration not stated)	GLD-1 RNA inh 61.2 | GLD1 RNA confirm inactive
COCCCN1C(=O)c2ccc(C(=O)OCC(=O)NCc3cccc(OC)c3)cc2C1=O	none (no result: MEX-5 binding)
CC(=O)Nc1ccc(N2C(=O)c3cccc(NC(C)=O)c3C2=O)cc1	GLD-1 RNA inh 51 | GLD1 RNA confirm inactive
Cc1cccc(C)c1OCC(O)CNC(C)(C)C (configuration not stated)	none
COc1ccc(C2=CSC3=NCCN23)cc1Br	none
O=C(O)CN1C(=O)/C(=C\c2cn(CC(=O)N3CCOCC3)c3ccccc23)SC1=S	MEX-5 binding inconclusive
CCN(Cc1ccccc1)C(=O)CCS(=O)(=O)c1ccc2c(c1)n(C)c(=O)c(=O)n2C	GLD-1 RNA inh 45.8 | GLD1 RNA confirm inactive
O=C(COC(=O)CC1CCCC1)Nc1cccc(F)c1	none (no result: MEX-5 binding)
Cc1cc(N2CCN(C)CC2)nc2ccc(NC(=O)CCC3CCCC3)cc12	none
NC(=O)COC(=O)C(Cc1ccccc1)NS(=O)(=O)c1ccccc1F (configuration not stated)	none
CN(CCc1ccccc1)C1CCCN(S(=O)(=O)N(C)C)C1 (configuration not stated)	GLD-1 RNA inh 65.1 | GLD1 RNA confirm inactive
O=C(OCCN1CCCCC1)c1c[nH]c2ccccc12	GLD-1 RNA inh 31.8 (no result: MEX-5 binding) | GLD1 RNA confirm inactive
COc1ccc(C(=O)Nc2ccc(S(=O)(=O)Nc3nccc(C)n3)cc2)cc1	none
CCOC(=O)c1c(C)nc2sc3c(=O)n(-c4ccc(C(C)=O)cc4)cnc3c2c1-c1ccc(OC)cc1	Bcl-xL primary 30.6, GLD-1 RNA inh 42.8 | GLD1 RNA confirm inactive
O=C(CNC(=O)N1CC(=O)Nc2ccccc21)Nc1ccccc1	none
COc1ccccc1C1C(C(N)=O)=C(C)Nc2nc(-c3ccc(Cl)cc3)nn21 (configuration not stated)	none
Cc1cccc(Nc2c([N+](=O)[O-])ccc3nonc23)c1C	none (no result: Bcl-xL primary, GLD-1 RNA inh, MCL1 BIM primary)
CCOc1ccc(C(=O)n2cnnc2N)cc1	GLD-1 RNA inh 35.5 | GLD1 RNA confirm inactive
CCOC(=O)C1CCN(C(=O)c2ccc3c(c2)NC(=O)/C(=C\c2ccc(C)cc2)S3)CC1	Bcl-xL primary 36.8, MEX-5 binding inconclusive, GLD-1 RNA inh 35.2, MCL1 BIM primary 42.4 | GLD1 RNA confirm inactive
Cc1ccccc1-n1c(=O)cc(NCc2ccc3c(c2)OCO3)[nH]c1=O	none
CC(C)CCN(C(=O)CCCSc1nc2ccccc2[nH]1)c1c(N)n(Cc2ccccc2)c(=O)[nH]c1=O	GLD-1 RNA inh 47.2 | GLD1 RNA confirm 65.0
COCCNc1ccc([N+](=O)[O-])cc1C(=O)Nc1cccc(C)n1	GLD-1 RNA inh 68.0 | GLD1 RNA confirm inactive
